{
  "source": "PubChem BioAssay AID1469",
  "about": "(National Center for Advancing Translational Sciences (NCATS), 2008)",
  "note": "Hit rate of the full screen: of about 280,000 compounds, about 180 (0.064%) were called active. The call rests on the fitted dose curve; in most records, active means well fitted inhibition curve with a large enough effect; inconclusive means small, poorly fitted or top-dose-only effect, or effect the other way; inactive means flat fitted curve, though single readings scatter. What follows is part of a selection rich in actives, with near analogues and random picks from the rest. Entries that show only a call come without a potency. Potency means the concentration at half of the fitted maximal effect.",
  "data": [
    {"biological_target": "Thyroid hormone receptor beta (Homo sapiens) (UniProt P10828)", "sequence (P10828 whole entry, looked up)": "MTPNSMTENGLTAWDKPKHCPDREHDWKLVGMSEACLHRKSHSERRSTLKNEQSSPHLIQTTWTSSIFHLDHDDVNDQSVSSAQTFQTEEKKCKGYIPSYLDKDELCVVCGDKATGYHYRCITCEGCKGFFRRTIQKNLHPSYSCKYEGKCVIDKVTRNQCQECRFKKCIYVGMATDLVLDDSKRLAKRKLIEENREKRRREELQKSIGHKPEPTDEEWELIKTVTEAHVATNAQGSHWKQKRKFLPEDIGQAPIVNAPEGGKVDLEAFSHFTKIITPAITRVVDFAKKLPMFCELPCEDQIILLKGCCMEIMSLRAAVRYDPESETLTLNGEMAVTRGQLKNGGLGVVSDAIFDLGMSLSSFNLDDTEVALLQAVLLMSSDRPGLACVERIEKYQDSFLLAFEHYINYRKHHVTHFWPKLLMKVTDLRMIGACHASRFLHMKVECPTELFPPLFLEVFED", "assay": "qHTS for Inhibitors of the Interaction of Thyroid Hormone Receptor and Steroid Receptor Coregulator 2; further: nearly all actives have a fitted effect of over 50% in size", "settings": "TRbeta-SRC2 peptide binding, fluorescence polarization, receptor liganded with 1 µM T3; series mostly up to 106 µM", "excerpt": "NIH Molecular Libraries Probe Production Network [MLPCN]\nNIH Chemical Genomics Center [NCGC]\nAssay Provider: R. Kip Guy, St. Jude Children's Research Hospital\nThyroid receptor (TR) regulates many homeostatic processes including basal metabolism, cardiovascular function, body weight, and lipid trafficking. TR modulators are potential therapeutics for obesity and hyperlipidemias but current thyroid analogs have undesirable side effects, particularly cardiac stimulation. To identify inhibitors that specifically prevent the interaction of TR with the steroid receptor coregulator 2 (SRC2), a fluorescence polarization assay was screened. This assay detects interaction of the ligand-binding domain of human TRb with a Texas Red labeled SRC2 peptide, corresponding to a 20 amino acid region of the nuclear receptor interaction domain (Arnold et al., 2006). Small molecule inhibitors that block the interaction of TR and SRC2 are detected by a decrease in fluorescence polarization.\nArnold, L. A.; Estebanez-Perpina, E.; Togashi, M.; Shelat, A.; Ocasio, C. A.; McReynolds, A. C.; Nguyen, P.; Baxter, J. D.; Fletterick, R. J.; Webb, P.; Guy, R. K. A high-throughput screening method to identify small molecule inhibitors of thyroid hormone receptor coactivator binding. Sci STKE 2006, p 13.\nNCGC Assay Protocol Summary:\nFor screening, 5 uL/well 0.6 uM TRb and 20 nM SRC2 Texas Red in protein buffer (20mM Tris hydrochloride, 100mM NaCl, 10% glycerol, 1mM EDTA, 0.01% NP-40, 1mM DTT, 1uM T3 and 5% DMSO) was dispensed into black solid 1536-well plates (Grenier) using a solenoid-based dispenser. Following transfer of 23 nL compound or DMSO vehicle by a pin tool, the plates were centrifuged 15 s at 1000 RPM and incubated 5 hr at ambient temperature. The plates were read by an Envision (Perkin Elmer) to detect fluorescence polarization of SRC2 Texas Red (555 nm excitation and 632 nm emission). Data were normalized to unbound (all components except TRb) and bound SRC2 Texas Red controls. In this assay, we provide % activity data for each concentration as well as potencies for the active compounds.\nKeywords: NIH Roadmap, MLPCN, MLI, MLSMR, qHTS, NCGC, qHTS, thyroid hormone receptor, steroid receptor coactivator, fluorescence polarization", "values": [
      {"compound": "CC(=O)c1ccc(NC(=O)CSc2nc(-c3ccccc3F)nc3c2c(=O)n(C)c(=O)n3C)cc1", "Potency": "inactive"},
      {"compound": "CCc1ccc(NC(=O)c2sc3nc4c(cc3c2N)CN(CC)CC4)cc1", "Potency": "inactive"},
      {"compound": "CCOc1ccccc1NC(=O)Cn1c2ncccc2c(=O)n1-c1ccc(C)c(C)c1", "Potency": "inactive"},
      {"compound": "CCOc1ccc(C2C(=O)N(C3CCCCC3)CC(=O)N2CCC2=CCCCC2)cc1OC", "note": "(centres undefined)", "Potency": "inactive"},
      {"compound": "COc1ccc(C(F)(F)F)cc1NC(=O)c1sc2nc(-c3cccs3)ccc2c1N", "Potency": "inactive"},
      {"compound": "Cc1cccc(CC(=O)Nc2cccc(-c3cn4cccnc4n3)c2)c1", "Potency": "inactive"},
      {"compound": "CCOC(=O)c1c(N)sc(C(C)=O)c1C", "Potency": "inactive"},
      {"compound": "CCOc1ccc(OCC)c(NC(=O)CN(c2ccc(C)cc2)S(=O)(=O)c2c(C)n[nH]c2C)c1", "Potency": "inactive"},
      {"compound": "CCCS(=O)(=O)c1c(Nc2ccccc2C)sc(C(=O)c2ccccc2)c1N", "Potency": "inactive"},
      {"compound": "CSc1ccccc1NC(=O)CCS(=O)(=O)c1nc(-c2cccs2)cc(C(F)(F)F)n1", "Potency": "inactive"},
      {"compound": "CCOc1ccc(C(=O)/C=C/c2cn(CC(O)CN3CCCCCC3)c3ccccc23)cc1", "note": "(centres undefined)", "Potency": "inactive"},
      {"compound": "CCc1c(C(=O)O)c(=O)cnn1-c1ccc(Cl)cc1", "Potency": "inactive"},
      {"compound": "CC(=O)c1ccc(NC(=O)CSc2c(C(C)C)cnc3c2c(=O)n(C)c(=O)n3C)cc1", "Potency": "inactive"},
      {"compound": "Cc1cccc(N2CCN(C(=O)c3cc4c(=O)oc5ccccc5c4s3)CC2C)c1", "note": "(centres undefined)", "Potency": "inactive"},
      {"compound": "CCOC(=O)c1c(C)oc2nc(C)nc(N(CC(C)C)CC(C)C)c12", "Potency": "inactive"},
      {"compound": "O=C(c1ccc2c(c1)N(Cc1ccccc1)C(=O)c1ccccc1S2(=O)=O)N1CCC(Cc2ccccc2)CC1", "Potency": "inactive"},
      {"compound": "COc1ccccc1Nc1c2c(nc3ccc(NC(=O)/C=C/c4cc(OC)c(OC)c(OC)c4)cc13)CCCC2", "Potency": "inactive"},
      {"compound": "Cc1ccc(N)c(S(=O)(=O)O)c1", "Potency": "inactive"},
      {"compound": "Clc1cccc(-n2ncc3c(NCCc4ccccc4)ncnc32)c1", "Potency": "inactive"},
      {"compound": "O=C(C1CCC(Cn2c(=O)c3sccc3n(Cc3ccccc3F)c2=O)CC1)N1CCCCC1", "note": "(centres undefined)", "Potency": "inactive"},
      {"compound": "O=C(Nc1cccc(-c2nc3ccccc3o2)c1)c1cccc(Br)c1", "Potency": "inactive"},
      {"compound": "CCOc1ccccc1CNC(=O)Nc1cn(CC(C)C)c(=O)c2ccccc12", "Potency": "inactive"},
      {"compound": "CC(C)Cn1c(-c2ccc(S(=O)(=O)N3CCOCC3)cc2)csc1=Nc1cc(Cl)ccc1Cl", "Potency": "inactive"},
      {"compound": "COc1cccc(N2CCN(S(=O)(=O)c3cc(Br)cc4c3N(C(=O)C3CC3)CC4)CC2)c1", "Potency": "inactive"},
      {"compound": "COc1ccc(N2CCN(C(=O)C3CCCN(C(=O)c4cc5sccc5n4C)C3)CC2)cc1", "note": "(centres undefined)", "Potency": "inactive"},
      {"compound": "CC1CCN(S(=O)(=O)c2ccc3c(ccn3CCC(=O)NCc3ccc(N(C)C)cc3)c2)CC1", "Potency": "inactive"},
      {"compound": "CCCCCCCCCCCCCCCC", "Potency": "inactive"},
      {"compound": "Cc1ccc(OCC(=O)Nc2ccc(Cl)c(-c3nc4ccccc4[nH]3)c2)cc1C", "Potency": "inactive"},
      {"compound": "Cc1cc(C)c(N)c(Cl)c1", "Potency": "inactive"},
      {"compound": "COc1ccc(NC(=O)C2CCN(c3ccc(Sc4ccc(C)cc4)nn3)CC2)c(OC)c1", "Potency": "inactive"},
      {"compound": "COc1cc(OC)c(NC(=O)N2CC3CCCN3c3ccccc32)cc1Cl", "note": "(centres undefined)", "Potency": "inactive"},
      {"compound": "COc1ccc(Nc2ncc(C(=O)Nc3cc(C)ccc3OC)c3ccccc23)cc1", "Potency": "inactive"},
      {"compound": "COc1ccc(C)cc1NC(=O)C(=O)NCCc1sc(-c2cccc(C)c2)nc1C", "Potency": "inactive"},
      {"compound": "O=C(Nc1cc(Cl)cc(Cl)c1)c1ccc2c(c1)N(Cc1cccc(Cl)c1)C(=O)c1ccccc1S2=O", "note": "(centres undefined)", "Potency": "inactive"},
      {"compound": "CCOc1cccc(CC(=O)N2CCc3c([nH]c4ccccc34)C2c2ccc(OC)cc2)c1OCC", "note": "(centres undefined)", "Potency": "inactive"},
      {"compound": "COc1cccc(NC(=O)CSc2cc(=O)n(C)c3ccc(Cl)cc23)c1", "Potency": "inactive"},
      {"compound": "COc1ccc(C2Sc3ccccc3NC3=C2C(=O)c2ccccc23)c(OC)c1OC", "note": "(centres undefined)", "Potency": "inactive"},
      {"compound": "Cc1cccc(Cn2c(SCc3ccc(C(=O)N4CCC(C)CC4)cc3)nc3ccncc32)c1", "Potency": "inactive"},
      {"compound": "COc1ccc(CCNC(=O)CCCCn2c(=O)c3ccccc3n(Cc3ccccc3)c2=O)cc1OC", "Potency": "inactive"},
      {"compound": "COc1ccccc1N1CCN(C(CNC(=O)C(=O)NCc2ccc(C)cc2)c2cccnc2)CC1", "note": "(centres undefined)", "Potency": "inactive"},
      {"compound": "CCOC(=O)Cn1c(=O)n(-c2ccccc2OC)c2nc(-c3cccc(F)c3)nc(C(N)=O)c21", "Potency": "inactive"},
      {"compound": "COCCOC(=O)c1sc(=S)n(CCOC)c1N", "Potency": "39.8 µM (active)"},
      {"compound": "CN1CCN(c2oc(-c3ccc(COc4ccc(Cl)cc4)o3)nc2C#N)CC1", "Potency": "inactive"},
      {"compound": "Cc1ccc(S(=O)(=O)c2nc(-c3cccs3)oc2N2CCCCC2)cc1", "Potency": "inactive"},
      {"compound": "CCN(CC)S(=O)(=O)c1nnc(NC(=O)COc2ccccc2Cl)s1", "Potency": "inactive"},
      {"compound": "COc1cccc(Cn2c(SCc3ccc(C(=O)N4CCC(C)CC4)cc3)nc3ccncc32)c1", "Potency": "inactive"},
      {"compound": "CCOc1ccccc1N(CC)C(=O)c1cc2ccc3cccnc3c2[nH]1", "Potency": "inactive"},
      {"compound": "COC(=O)c1sc(=S)n(-c2ccc(Cl)cc2)c1C", "Potency": "inactive"},
      {"compound": "CC1(C)C(=O)N(Cl)C(=O)N1Cl", "Potency": "inactive"},
      {"compound": "COc1ccc(NC(=O)CSc2nc3ccccc3n2CC(=O)N2CCCCC2C)cc1", "note": "(centres undefined)", "Potency": "inactive"},
      {"compound": "COc1cccc(-c2nc(CS(=O)(=O)CC(=O)N3CCN(c4cc(C)ccc4C)CC3)c(C)o2)c1", "Potency": "inactive"},
      {"compound": "COc1ccc2c(c1)Cc1sc(NC(=O)c3ccccc3Br)nc1-2", "Potency": "inactive"},
      {"compound": "CC(=O)Nc1ccc(NC(=O)c2cc3sccc3n2Cc2ccc(F)cc2)cc1", "Potency": "inactive"},
      {"compound": "Cc1ccc(C2C=C(c3ccc(Cl)cc3)Nc3nc(NC(=O)CCC(=O)O)nn32)cc1", "note": "(centres undefined)", "Potency": "inactive"},
      {"compound": "Cc1ccc(CCNC(=O)c2ccc3c(c2)N(Cc2cc(C)ccc2C)C(=O)c2ccccc2S3=O)cc1", "note": "(centres undefined)", "Potency": "inactive"},
      {"compound": "CCOc1cccc2sc(N3CCN(C(=O)C4CC4)CC3)nc12", "Potency": "inactive"},
      {"compound": "CC(=O)Nc1ccc2nc(SCCOc3cc(C)cc(C)c3)sc2c1", "Potency": "inactive"},
      {"compound": "CCOc1cc(-c2nnc(SCC(=O)NC3CCCCC3)nc2-c2ccc(OC)c(OCC)c2)ccc1OC", "Potency": "inactive"},
      {"compound": "O=S(=O)(c1ccc2nc(NCc3ccccc3Cl)ccc2c1)N1CCCCC1", "Potency": "inactive"},
      {"compound": "CC1(C)C(=O)N(Br)C(=O)N1Br", "Potency": "inactive"},
      {"compound": "CC(=O)N(CCN(C(C)=O)C(C)=O)C(C)=O", "Potency": "inactive"},
      {"compound": "COc1ccc(OCCCn2c(C)nc3cc(C)c(C)cc32)cc1", "Potency": "inactive"},
      {"compound": "COc1ccc(Cl)cc1-n1c(CCC(=O)O)ccc1-c1ccc(C)cc1", "Potency": "inactive"},
      {"compound": "Cc1nc2ccn(Cc3cccs3)c(=O)c2cc1C(=O)NCc1ccc(Cl)cc1", "Potency": "inactive"}
    ]}
  ]
}
